About 670 (0.34%) of roughly 200,000 compounds were called active. Rule as the data show it: active = activation above about 22%; inactive = the rest. The sample as a whole holds a higher share of actives than the screen did.
Biological target: Peroxisome proliferator-activated receptor gamma (Homo sapiens) (UniProt P37231)
Assay: agonists of PPARg-SRC-2 recruitment, primary screen, biochemical, HTS (AID 1032);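 also: 0% = vehicle and 100% = reference agonist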
Settings: PPARgamma LBD-SRC-2 recruitment, at 8 µM, active compounds read high

Sequence of Peroxisome proliferator-activated receptor gamma (Homo sapiens) (P37231 whole entry, looked up): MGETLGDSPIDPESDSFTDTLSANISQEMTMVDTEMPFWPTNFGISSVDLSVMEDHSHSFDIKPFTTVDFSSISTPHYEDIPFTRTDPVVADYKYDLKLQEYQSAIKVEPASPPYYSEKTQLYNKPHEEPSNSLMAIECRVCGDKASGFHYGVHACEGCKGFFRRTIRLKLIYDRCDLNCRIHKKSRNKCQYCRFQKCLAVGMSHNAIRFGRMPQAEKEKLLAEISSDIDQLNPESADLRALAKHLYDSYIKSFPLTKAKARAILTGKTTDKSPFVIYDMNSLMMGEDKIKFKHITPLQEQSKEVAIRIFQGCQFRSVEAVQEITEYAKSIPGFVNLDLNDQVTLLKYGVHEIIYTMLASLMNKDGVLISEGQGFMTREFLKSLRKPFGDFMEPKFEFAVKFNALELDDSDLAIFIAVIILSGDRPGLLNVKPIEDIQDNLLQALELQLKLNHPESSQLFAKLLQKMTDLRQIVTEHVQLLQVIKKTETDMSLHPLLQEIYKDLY

SMILES | activation
CC1=NNC(=O)C1CCC(=O)N/N=C\c1ccc(Cl)c(Cl)c1 (stereo not drawn) | 6.93% (inactive)
CC(C)(C)C(=O)NC(NC(=S)Nc1ccc(S(N)(=O)=O)cc1)C(Cl)(Cl)Cl (stereo not drawn) | -5.23% (inactive)
CCC(=O)OCCNc1nc(-c2ccccc2)nc2ccccc12 | 0.25% (inactive)
O=C(NC(=S)Nc1cc(C(F)(F)F)ccc1N1CCOCC1)c1ccc(-c2cccc(Cl)c2)o1 | 2.85% (inactive)
O=C(Nc1ccccc1F)c1ccc(Cn2cc(Br)cn2)cc1 | -1.02% (inactive)
O=C(CSCc1cccs1)N1CCCC1 | -3.94% (inactive)
O=C(NNc1ccccc1Cl)C(O)(c1cccc(C(F)(F)F)c1)c1cccc(C(F)(F)F)c1 | 17.2% (inactive)
N#Cc1c(N)nc2c(c1N)CC(C(F)(F)F)O2 (stereo not drawn) | 2.19% (inactive)
CCc1cccc(OC2OC(CO)C(O)C(O)C2NC(C)=O)c1 (stereo not drawn) | 9.45% (inactive)
C=CCn1c(-c2sc(-c3ccccc3)nc2C)n[nH]c1=S | 7.03% (inactive)
Cn1c(-c2sc3cc(C(F)(F)F)cnc3c2-c2ccccc2)n[nH]c1=S | 49.1% (active)
CC(=O)Nc1ccc(S(=O)(=O)NC(C)C(=O)OCC(=O)NC2CCCC2)cc1 (stereo not drawn) | -3.44% (inactive)
O=C(CNS(=O)(=O)c1ccccc1)NCC(=O)OCc1ccccc1F | -5.13% (inactive)
Cn1c(N)cc(-c2ccc(F)cc2)c(C#N)c1=O | 1.85% (inactive)
NC(=NC(=O)c1ccccc1)N1CCOCC1 | 11.2% (inactive)
Cc1scc(C(=O)NNC(=S)NCc2ccccc2)c1C | -7.7% (inactive)
CN1CCC(=NNC(=O)CN(c2cccc(Cl)c2)S(C)(=O)=O)CC1 | 10.8% (inactive)
CCc1c(-c2ccccc2)nc(N)c(C#N)c1-c1cccs1 | 23.2% (active)
CCOC(=O)C1CCN(C(=O)CSc2cc(=O)n(C)c3ccccc23)CC1 | 56.4% (active)
Cc1cccc(OCc2nnc(SCC(=O)N3CCN(C(=O)c4ccco4)CC3)n2C)c1C | 4.26% (inactive)

SMILES | activation
O=C(NCc1ccco1)c1cc(-c2cccnc2)nc2ccc(Cl)cc12 | 8.92% (inactive)
CC(C(=O)N1CCOCC1)N1c2cccc3cccc(c23)S1(=O)=O (stereo not drawn) | 28.1% (active)
CCn1c(=O)cc(SCC(=O)NCc2ccc3c(c2)OCO3)c2ccccc21 | 36% (active)
COc1ccc(NC(=S)NC2CCS(=O)(=O)C2)cc1 (stereo not drawn) | 6.88% (inactive)
COc1cc(C2C(C(=O)c3ccc(C)o3)=C(O)C(=O)N2CCc2ccccc2)ccc1O (stereo not drawn) | 0.21% (inactive)
CC(=O)n1c(C=Nc2ccccc2)c(O)c2ccccc21 | 18.1% (inactive)
COC(=O)c1[nH]c2ccc(Br)cc2c1NC(=O)Oc1ccccc1 | 30% (active)
OCC1(CCc2ccccc2)CCN(Cc2ccc3nsnc3c2)CC1 | 39.5% (active)
CC(=O)NC(Cc1ccc(F)c(F)c1)C(=O)NC1CCN(C(=O)c2ccc(C)cc2)CC1 (stereo not drawn) | -0.89% (inactive)
COc1ccc(/C(O)=C2/C(=O)C(=O)N(c3nc(C)c(C)s3)C2c2ccco2)cc1 (stereo not drawn) | 22.7% (active)
CCOC(=O)c1[nH]ncc1CN1CCCC(C(=O)c2ccc(OC)cc2C)C1 (stereo not drawn) | -2.32% (inactive)
O=C(Nc1ccc([N+](=O)[O-])cc1)C1CC12CCC2 (stereo not drawn) | 18.1% (inactive)
O=C(Cc1ccccc1)N1CCN(S(=O)(=O)c2ccc([N+](=O)[O-])cc2)CC1 | 7.91% (inactive)
CC(=O)c1ccc(S(=O)(=O)N2CCN(c3nc4c(C)c(C)ccc4cc3C#N)CC2)cc1 | 32% (active)
COC(=O)Cn1c(=NC(=O)c2cc(OC)c(OC)c(OC)c2)sc2cc(OC)ccc21 | -0.43% (inactive)
Cc1n[nH]c(=S)n1/N=C/c1ccc(Br)o1 | 6.61% (inactive)
Cc1ccc2nc(-c3cccc(Br)c3)cc(C(=O)Nn3cnnc3)c2c1 | -0.43% (inactive)
COC(=O)c1[nH]c2ccccc2c1NS(=O)(=O)c1ccc(OC)cc1OC | 13.7% (inactive)
CCN(CC)N=Nc1cccc(NC(C)=O)c1 | 6.74% (inactive)
CN(C)c1ccnc(Oc2ccc(F)cc2)c1C#N | 7.04% (inactive)

SMILES | activation
NS(=O)(=O)c1ccc(CCNC(=S)Nc2ccc(S(N)(=O)=O)cc2)cc1 | 4.85% (inactive)
CC(CC(=O)Nc1ccccc1)n1ccnc1 (stereo not drawn) | 8.08% (inactive)
COc1cccc(NCCC(=O)c2cccc([N+](=O)[O-])c2)c1 | 7.36% (inactive)
CCC(C)(C)NC(=O)c1cc([N+](=O)[O-])ccc1N1CCCCC1 | 0.23% (inactive)
Cc1cccc2cc(C#N)c(N3CCCC3)nc12 | -7.68% (inactive)
Cc1nc(-c2ccccc2)sc1C(=O)/C=C/c1ccccc1 | 13.4% (inactive)
CSc1ccccc1C(=O)NCc1ccccc1 | -5.42% (inactive)
O=C(Cn1cc(C(=O)c2cccs2)c2ccccc21)NCc1cccs1 | -4.53% (inactive)
COc1ccc2c(Cl)c(C(=O)NCc3ccco3)sc2c1 | 4.82% (inactive)
Cc1ccc(NC(=O)c2ccc(S(=O)(=O)NCC3CCCO3)cc2)cc1C (stereo not drawn) | -6.15% (inactive)
COc1ccc(C(=O)Nc2ccc3nc(N4CCCCC4)cc(C)c3c2)cc1OC | 4.19% (inactive)
O=C(COC(=O)c1ccncc1)c1ccccc1 | -2.8% (inactive)
O=C(CS(=O)(=O)c1ccccc1)Nc1ccc(S(=O)(=O)Nc2ccccn2)cc1 | -6.08% (inactive)
O=C(Nc1ccncc1)c1ccccc1[N+](=O)[O-] | -0.46% (inactive)
Oc1oc(-c2ccccc2Br)nc1/C=N/c1ccccn1 | 7.3% (inactive)
COCCNC(=O)Cn1cc(C(=O)c2cccs2)c2ccccc21 | -7.11% (inactive)
C=CCC(C(=O)c1ccccc1)[N+](C)(C)CC=C (stereo not drawn) | 1.14% (inactive)
CCOC(=O)N1CCN(C(=O)CSc2nc(C)nc3c2c(=O)n(C)c(=O)n3C)CC1 | -8.15% (inactive)
